# Screening results: PubChem, Buhrlage Lab, Dana-Farber Cancer Institute and Novartis Institutes for BioMedical Research (Cambridge, Mass)
# A selection: hits, their analogues and other compounds. The true share with any hit is near 11%.
# USP17 inh – blocks human USP17 ubiquitin-rhodamine cleavage. A8MUK1. purified USP17, Ub-rhodamine cleavage fluorescence, 3 h. inhibition, % at 50 µM. hit rate 6.5% among 47,000. AID 1645855
# USP28 block – inhibitors of human USP28 deubiquitinase | hit rate 3% among 47,000 | Q96RU2 | AID 1645857 | inhibition, % at 25 µM | purified USP28, Ub-rhodamine cleavage fluorescence, 30 min
# Target sequence (Q96RU2 whole entry, looked up): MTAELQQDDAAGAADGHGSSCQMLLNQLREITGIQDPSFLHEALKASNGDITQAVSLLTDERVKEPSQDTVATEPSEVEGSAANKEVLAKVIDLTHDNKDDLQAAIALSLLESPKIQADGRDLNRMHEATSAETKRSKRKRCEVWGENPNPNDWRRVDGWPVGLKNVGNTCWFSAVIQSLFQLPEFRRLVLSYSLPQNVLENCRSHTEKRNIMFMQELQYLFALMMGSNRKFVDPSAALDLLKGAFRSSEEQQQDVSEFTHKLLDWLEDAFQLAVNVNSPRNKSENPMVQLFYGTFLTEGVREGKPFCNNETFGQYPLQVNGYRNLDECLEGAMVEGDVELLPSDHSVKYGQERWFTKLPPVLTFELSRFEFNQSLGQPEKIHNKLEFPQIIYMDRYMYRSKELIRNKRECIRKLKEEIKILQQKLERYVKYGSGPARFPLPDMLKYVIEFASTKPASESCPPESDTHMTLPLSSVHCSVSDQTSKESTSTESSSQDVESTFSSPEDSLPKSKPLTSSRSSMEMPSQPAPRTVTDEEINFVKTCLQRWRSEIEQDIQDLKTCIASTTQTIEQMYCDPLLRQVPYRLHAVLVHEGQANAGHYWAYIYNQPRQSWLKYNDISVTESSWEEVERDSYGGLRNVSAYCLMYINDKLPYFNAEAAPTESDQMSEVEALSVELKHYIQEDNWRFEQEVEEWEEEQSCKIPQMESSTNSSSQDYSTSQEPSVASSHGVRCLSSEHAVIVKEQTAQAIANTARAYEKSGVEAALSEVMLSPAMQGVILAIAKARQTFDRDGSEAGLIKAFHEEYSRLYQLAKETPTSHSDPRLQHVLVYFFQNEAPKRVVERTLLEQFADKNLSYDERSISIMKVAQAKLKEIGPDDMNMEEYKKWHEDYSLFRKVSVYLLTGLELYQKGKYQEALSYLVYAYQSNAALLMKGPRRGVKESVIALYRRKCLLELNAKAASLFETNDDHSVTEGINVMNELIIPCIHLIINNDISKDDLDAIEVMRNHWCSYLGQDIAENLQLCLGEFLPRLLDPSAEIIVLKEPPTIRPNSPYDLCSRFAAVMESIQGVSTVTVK
# OTUD3 block – blocks human OTUD3 ubiquitin-rhodamine cleavage; Q5T2D3; purified OTUD3, Ub-rhodamine fluorescence, 2 h; inhibition, % at 25 µM; hit rate 0.7% among 47,000
# USP30 inh – human USP30 deubiquitinase inhibition; hit rate 5.3% among 47,000; AID 1645860; inhibition, % at 25 µM; purified USP30, Ub-rhodamine cleavage fluorescence
# An asterisk follows results filed as active; . = no result shown. No stated cut-off is given here; in the data, active means inhibition above about 30%; inactive means the rest.
SMILES,USP17 inh,USP28 block,OTUD3 block,USP30 inh
COC(=O)c1ccccc1NC(=O)CSc1ncnc2c1oc1ccccc12,13,-4,10,33*
O=C(NC1CC1)c1ccc(-c2ccc(N3CCCCC3)nc2)cc1,48*,3,0,16
CN(Cc1ccc(Br)cc1)C(=O)c1cccc2cccnc12,2,6,5,-13
Cc1cc(-c2nnc(SCC(=O)N3CCCc4ccccc43)o2)no1,41*,-29,-21,-92
CC(=O)Nc1ccc(NC(=O)Nc2ccc(F)cc2)cc1,34*,19,7,30*
CCc1ccccc1NC(=O)c1cc(-c2ccccn2)n[nH]1,73*,13,18,38*
COc1cccc(Nc2nc(NCc3ccccc3)nc3c2cnn3C)c1,27,40*,-16,-30
O=C1COc2ccc(Br)cc2CN1Cc1ccccc1F,20,40*,19,27
CC12CN(C(=O)c3ccccc3)CC(C)(CN(C(=O)c3ccccc3)C1)C2O (configuration not stated),-19,-19,-13,-36
CCOC(=O)c1cc2c(ccn2-c2ccc(F)cc2)n1CC(=O)N1CCN(C(=O)c2ccco2)CC1,36*,18,9,45*
NCCn1nc(C2CCN(C(=O)Cc3cccc(F)c3)C2)c2cccnc21 (configuration not stated),37*,9,1,26
O=C(CN1CCN(S(=O)(=O)c2ccc3c(c2)OCCCO3)CC1)N1CCCc2ccccc21,-2,1,1,12
COc1ccc(N2C(=O)[C@@H]3[C@H]4c5ccccc5C=CN4C(C(=O)Nc4ccc5c(c4)OCO5)[C@@H]3C2=O)cc1 (some centres not stated),64*,-4,-35,-164
Cc1ccc(S(=O)(=O)N2CCN(c3c(C)n(C)c(=O)n(C)c3=O)CC2)cc1C,23,8,10,37*
CC(=O)N(O)CCC[C@@H]1NC(=O)[C@H](CCCN(O)C(C)=O)NC1=O,36*,19,9,-11
CCn1c(COc2ccc(Cl)c3cccnc23)nnc1SC(F)F,18,20,19,40*
CCCCCCCC(=O)c1c(O)cc(O)cc1CC(=O)O,4,8,-2,-44
COc1cccc(NS(=O)(=O)c2ccc3c(c2)N(C)CCO3)c1,-5,-1,-2,-5
COc1ccc(-n2c(SCC(=O)c3c[nH]c4ccccc34)nnc2-c2ccccc2)cc1OC,-8,-6,2,6
CC(C)(C)n1ncc2c(=O)n(Cc3cccc([N+](=O)[O-])c3)cnc21,-22,79*,2,11
Cc1cc(C)n(-c2nc3c(c(=O)n2CC(=O)Nc2cccc(Cl)c2)CCCC3)n1,1,11,5,0
O=C(NCc1ccccc1F)Nc1ccccc1[N+](=O)[O-],73*,25,12,57*
COc1ccccc1NS(=O)(=O)c1ccc2c(c1)OCC(=O)N2,4,10,3,16
C/C1=C/C=C/[C@H](C)[C@H](O)[C@@H](C)[C@@H](O)[C@@H](C)[C@H](O)[C@H](C)[C@@H](O)[C@@H](C)/C=C(/C)C(=O)c2c(O)c(C)cc3c2C(=O)C=C(NC1=O)C3=O,51*,-6,-10,-62
CCc1ccc(NC(=O)CCc2nc3cccnc3n2Cc2ccccc2)cc1,71*,57*,46*,79*
SMILES,USP17 inh,USP28 block,OTUD3 block,USP30 inh
CCN1C(=O)COc2cc(-c3noc(C(=O)NCc4ccccn4)n3)ccc21,8,1,2,24
O=c1c(NCCc2ccc(Cl)cc2)nccn1-c1ccc2c(c1)OCO2,-14,0,-1,-14
CCc1nccn1Cc1nc(-c2ccc(C)cc2)no1,-11,9,-3,2
Cc1cc2c(cc1CCc1cc3c(cc1C)OCO3)OCO2,0,-2,0,0
COc1ccc2cc3c(nc2c1)OC(=O)N(CCc1cccc(F)c1)C3,56*,15,16,29
O=S(=O)(c1cccc(Cl)c1F)N1CCC2(CC1)CC2c1nc(-c2cccnc2)no1 (configuration not stated),-23,1,1,17
CCC1CCCCN1C(=O)c1cc2c(=O)n3ccccc3nc2n1Cc1ccccc1 (configuration not stated),9,15,10,31*
Cc1ccc(-n2c(-c3ccccc3)cn3c4c(=O)[nH]c(=O)n(C)c4nc23)cc1Cl,52*,16,10,34*
O=C(NCc1ccccc1)C(Cc1ccccc1)NS(=O)(=O)c1ccc2c(c1)OCCO2 (configuration not stated),86*,56*,16,52*
Cc1cc(OCC(=O)Nc2ccccc2C#N)nc(-c2ccc(F)cc2)n1,36*,-6,-16,-25
COc1ccc(CC(=O)Nc2cc(-c3cn4cccnc4n3)ccc2C)cc1,37*,-105,-48,-177
Brc1ccc(-c2cn3c4ccccc4n(CCN4CCCCC4)c3n2)cc1,20,9,5,18
c1cncc(-c2nnc3sc(C4COc5ccccc5O4)nn23)c1 (configuration not stated),-6,-2,-1,2
Cc1ccc(-c2nc(C(=O)Nc3ccccc3C#N)c3n2CCCCC3)cc1,-10,-9,-5,-29
O=C(CCc1ccccc1)Nc1cc(F)c2nc(N3CCCCC3)ccc2c1,28,10,3,-14
O=C(Nc1ccc(F)cc1)C1=CCN(Cc2ccc(F)cc2)CC1,-19,-6,-1,-2
N[C@@H](Cc1ccccc1)C(=O)N1CCC2(CC1)CN(C(=O)c1ccc(Cl)cc1)CCO2,46*,45*,21,68*
COc1ccc(-c2nc(SCC(=O)Nc3ccc(C(C)=O)cc3)n[nH]2)cc1,54*,-1,-2,-1
O=C1CC(c2ccccc2F)c2c(nc(-c3ccccc3)[nH]c2=O)N1 (configuration not stated),6,4,0,10
CCCCCn1c(=O)c2sccc2n2c(CCC(=O)NC3CCCCCC3)nnc12,35*,13,10,27
COc1ccc(NC(=O)COC(=O)C2CC(=O)N(c3ccc(F)cc3)C2)cc1 (configuration not stated),-8,3,-6,-2
O=C(Oc1ccc(-c2csnn2)cc1)C1CC1,.,0,-4,0
COCCOC(=O)c1oc2c(c1C)C(=O)CC(c1ccc(OC)cc1OC)C2 (configuration not stated),19,18,15,14
CCCOC(=O)c1cc(NC(=O)c2cccs2)ccc1N1CCOCC1,19,16,6,21
COc1ccc(C(=O)Nc2ccc(-c3nc4ccccc4[nH]3)cc2)cc1S(=O)(=O)N1CCOCC1,51*,10,8,50*
